Results filed as inconclusive are left out. Activity calls are given as the source filed them. Calls come from the whole dose curve; as a rule, active = well fitted curve in the direction sought with a large enough effect; inconclusive = small, poorly fitted or top-dose-only effect, or another doubt; inactive = no such curve, though single readings can be large; an effect the other way counts as inactive or inconclusive.

A short description of experiment [1]: Quantitative High-Throughput drug screen in 47 multiple myeloma cell lines against the NCATS MIPE library collection: ARD_JJKsccE7 cell viability assay (AID 1918929). Put shortly:
(§1)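 qHTS of the MIPE 4.0 collection: 500 myeloma cells/well, 48 h drug exposure at 37C in 5% CO2, then CellTiter-Glo for 5 min at room temperature before luminescence reading.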

A short description of experiment [2]: Quantitative High-Throughput drug screen in 47 multiple myeloma cell lines against the NCATS MIPE library collection: Karpas620_DSMZ cell viability assay (AID 1918959). Note: nearly all actives have a fitted effect of over 30% in size. Put shortly:
(§2)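 Myeloma cells (500 per well) were exposed to MIPE 4.0 compounds by pin transfer and incubated 48 hours at 37C, 5% CO2. Viability was read as ATP by CellTiter-Glo luminescence, normalised to DMSO (100%) and media-only (0%) wells.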

A short description of experiment [3]: Quantitative High-Throughput drug screen in 47 multiple myeloma cell lines against the NCATS MIPE library collection: KMM1_JCRB cell viability assay (AID 1918960). Note: nearly all actives have a fitted effect of over 30% in size. Put shortly: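 Cell viability inhibition in this qHTS is measured via ATP content (CellTiter-Glo) after 48 h drug exposure at 37 °C. Wells hold 500 cells; DMSO-treated wells define 100% and medium-only wells 0%.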

Experiment [4] in a line: Quantitative High-Throughput drug screen in 47 multiple myeloma cell lines against the NCATS MIPE library collection: KHM11_PLB cell viability assay (AID 1918962). Note: nearly all actives have a fitted effect of over 35% in size. Put shortly:
as §2

A short description of experiment [5]: Quantitative High-Throughput drug screen in 47 multiple myeloma cell lines against the NCATS MIPE library collection: JIM3_ECACC cell viability assay (AID 1918963; note: nearly all actives have a fitted effect of over 35% in size). Put shortly:
as §2

A short description of experiment [6]: Quantitative High-Throughput drug screen in 47 multiple myeloma cell lines against the NCATS MIPE library collection: JJN3_DSMZ cell viability assay (AID 1918966; note: nearly all actives have a fitted effect of over 50% in size). Put shortly: as §1
Experiment [7] is described as follows: Quantitative High-Throughput drug screen in 47 multiple myeloma cell lines against the NCATS MIPE library collection: H1112_PLB cell viability assay (AID 1918967; note: nearly all actives have a fitted effect of over 30% in size). Put shortly:
as §1

Experiment [8] can be described thus: Quantitative High-Throughput drug screen in 47 multiple myeloma cell lines against the NCATS MIPE library collection: Karpas25_ECACC cell viability assay (AID 1918968; note: nearly all actives have a fitted effect of over 35% in size). Put shortly:
as §1

Experiment [9] in a line: Quantitative High-Throughput drug screen in 47 multiple myeloma cell lines against the NCATS MIPE library collection: KMS12BM_JCRB cell viability assay (AID 1918971). Note: nearly all actives have a fitted effect of over 35% in size. Put shortly:
(§3)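 Luminescent ATP measurement with CellTiter-Glo gives viability, scaled between DMSO-only wells (100%) and media-only wells (0%). Cells, 500 per well, faced library compounds for 48 hours at 37C.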

A short description of experiment [10]: Quantitative High-Throughput drug screen in 47 multiple myeloma cell lines against the NCATS MIPE library collection: KMS12PE_JCRB cell viability assay (AID 1918972). Note: nearly all actives have a fitted effect of over 30% in size. Put shortly: (§4)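 CellTiter-Glo ATP luminescence gave viability after 48 h compound treatment at 37C of 500 multiple myeloma cells per well. Normalisation used DMSO-only wells as 100% and media-only wells as 0% viability; primary qHTS of approved and investigational drugs.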

Experiment [11] is described as follows: Quantitative High-Throughput drug screen in 47 multiple myeloma cell lines against the NCATS MIPE library collection: KMS20_JCRB cell viability assay (AID 1918973). Note: nearly all actives have a fitted effect of over 45% in size. Put shortly:
as §1

Experiment [12] in a line: Quantitative High-Throughput drug screen in 47 multiple myeloma cell lines against the NCATS MIPE library collection: NCIH929_DSMZ cell viability assay (AID 1918978). Note: nearly all actives have a fitted effect of over 35% in size. Put shortly:
(§5)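 ATP-based CellTiter-Glo luminescence after 48 h drug exposure (37 °C, 5% CO2) of 500 myeloma cells per well. DMSO-only wells set 100% viability, media-only wells 0%; MIPE 4.0 library added by pin tool.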

The nature of experiment [13]: Quantitative High-Throughput drug screen in 47 multiple myeloma cell lines against the NCATS MIPE library collection: Karpas417_ECACC cell viability assay (AID 1918961). The conditions noted are these: Karpas417 myeloma viability, CellTiter-Glo ATP luminescence, 48 h; viability (% of DMSO): at 45.8 µM (top of the series). Put shortly: as §4
Experiment [14] is described as follows: Quantitative High-Throughput drug screen in 47 multiple myeloma cell lines against the NCATS MIPE library collection: JIM1_ECACC cell viability assay (AID 1918964). Put shortly:
as §1

Experiment [15] can be described thus: Quantitative High-Throughput drug screen in 47 multiple myeloma cell lines against the NCATS MIPE library collection: INA6_PLB cell viability assay (AID 1918965; note: nearly all actives have a fitted effect of over 55% in size). Put shortly: as §4
A short description of experiment [16]: Quantitative High-Throughput drug screen in 47 multiple myeloma cell lines against the NCATS MIPE library collection: KMS27_JCRB cell viability assay (AID 1918970). Note: nearly all actives have a fitted effect of over 30% in size. Put shortly: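 KMS27_JCRB myeloma cells, 500 per well, exposed 48 h at 37 C, 5% CO2 to MIPE 4.0 compounds. Viability from ATP by CellTiter-Glo luminescence, normalized to DMSO (100%) and medium-only (0%) wells.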

Experiment [17] can be described thus: Quantitative High-Throughput drug screen in 47 multiple myeloma cell lines against the NCATS MIPE library collection: KMS21BM_JCRB cell viability assay (AID 1918974). The conditions noted are these: ATP luminescence, 48 h; viability: at 45.8 µM (top of the series) unless noted. Put shortly:
as §1

A short description of experiment [18]: Quantitative High-Throughput drug screen in 47 multiple myeloma cell lines against the NCATS MIPE library collection: KMS26_JCRB cell viability assay (AID 1918975). Note: nearly all actives have a fitted effect of over 45% in size. Put shortly:
as §3

A short description of experiment [19]: Quantitative High-Throughput drug screen in 47 multiple myeloma cell lines against the NCATS MIPE library collection: MMM1_PLB cell viability assay (AID 1918976). Note: nearly all actives have a fitted effect of over 35% in size. Put shortly: as §5
The nature of experiment [20]: Quantitative High-Throughput drug screen in 47 multiple myeloma cell lines against the NCATS MIPE library collection: MOLP8_DSMZ cell viability assay (AID 1918977). Note: nearly all actives have a fitted effect of over 45% in size. Put shortly:
as §5
Potency is the fitted concentration of half-maximal effect.

Take `COc1ccc(C2Sc3ccccc3N(CCN(C)C)C(=O)C2OC(C)=O)cc1` (configuration not stated): the Potency result in [1], in experiment [2], in experiment [3], in [4], in [5] and in experiment [6] was “inactive” in each case. Besides, the Potency result in experiment [7], in experiment [8], in experiment [10], in experiment [11] and in experiment [12] was “inactive” each time. The Potency in experiment [9] was 2.64 µM (active).

For `Cc1[nH]c(C=C2C(=O)Nc3ccc(S(=O)(=O)Cc4c(Cl)cccc4Cl)cc32)c(C)c1C(=O)N1CCC[C@H]1CN1CCCC1`, the Potency in [1] is 9.35 µM (active); in experiment [3], 18.7 µM (active); in [13], 1.48 µM (active); in [4], 8.33 µM (active); in experiment [5], 18.7 µM (active); in experiment [14], 7.43 µM (active). The Potency in [15] is 3.32 µM (active); in [6], 23.5 µM (active); in experiment [7], 14.8 µM (active); in experiment [16], 2.64 µM (active); in experiment [9] it was 23.5 µM (active); in experiment [10], 2.64 µM (active). Moreover, the Potency is 0.743 µM (active) in [11]; 4.69 µM (active) in experiment [17]; 23.5 µM (active) in [18]; 23.5 µM (active) in experiment [19]; 16.6 µM (active) in experiment [20]; 8.33 µM (active) in [12].

As to `C[C@H](NC(=O)c1sccc1OCc1ccc(Cl)cc1)c1ccccc1`, the Potency result in experiment [1], in [2], in experiment [3], in experiment [16] and in experiment [10] was “inactive” each time. Besides, the values for the Potency in experiment [15] and in experiment [19] were 26.4 µM (active) and 16.6 µM (active), respectively.

On to `NC(=O)c1ccc2nc(-c3ccc(Oc4ccc(Cl)cc4)cc3)[nH]c2c1`, for which the Potency in experiment [1] was 5.9 µM (active); in experiment [3], 0.469 µM (active); in experiment [13] it was 0.187 µM (active); in [4], 0.0083 µM (active); in experiment [5], 0.105 µM (active); in experiment [15] it was 0.0209 µM (active). Further, the Potency was 4.69 µM (active) in experiment [8]; 9.35 µM (active) in [10]; 5.26 µM (active) in experiment [11]; 18.7 µM (active) in experiment [17]; 0.0235 µM (active) in experiment [12]. In addition, the Potency result in [7] was “inactive”.

On to `CC1(C)CCC2=C(O1)c1ccccc1C(=O)C2=O`, for which, in [1], the Potency result is “inactive”. In addition, the Potency in experiment [2] was 2.96 µM (active); in [15] it was 20.9 µM (active); in [16], 3.32 µM (active); in experiment [9] it was 20.9 µM (active); in [10], 5.9 µM (active); in experiment [11], 18.7 µM (active). Besides, the Potency is 18.7 µM (active) in [18], 2.64 µM (active) in [19] and 20.9 µM (active) in [20].

Turning to `Nc1ncnc2c1ncn2[C@@H]1O[C@@H](CO)[C@H](O)[C@H]1O`, the Potency entry in [1], in experiment [2], in experiment [13], in experiment [5], in experiment [14] and in experiment [15] was “inactive” throughout. The Potency entry in experiment [7], in [8], in [16], in [9], in experiment [10] and in experiment [18] was “inactive” in each case. The Potency result in experiment [20] and in [12] was “inactive” throughout.

For `O=c1c(-c2ccc(O)cc2)coc2cc(O[C@@H]3O[C@H](CO)[C@H](O)[C@H](O)[C@H]3O)ccc12`, the Potency result in experiment [1], in [2], in [3], in experiment [14], in [6] and in [7] was “inactive” throughout. Moreover, the Potency result in experiment [9], in experiment [10], in experiment [18] and in experiment [12] was “inactive” each time.

As for `O=C(NC1CCOCC1)c1ccc(-c2cc(-c3cn[nH]c3-c3ccccn3)ccn2)cc1`, in [1], the Potency is 0.0296 µM (active). The Potency result in experiment [2], in experiment [15], in [6], in [7], in [16] and in experiment [10] was “inactive” throughout. For the same compound, the Potency entry in [18] and in [12] was “inactive” each time.

For `CCCCCN(C)CCC(O)(P(=O)(O)O)P(=O)(O)O`, the Potency result in experiment [1], in experiment [2], in [4], in experiment [5], in [14] and in experiment [15] was “inactive” in each case. Also, the Potency result in experiment [7], in experiment [8], in experiment [16], in experiment [18] and in experiment [12] was “inactive” each time. In addition, the viability (% of DMSO) in experiment [13] was 78.6% (active).

Regarding `CC1CCC(C(=O)N(c2cc(C#CC(C)(C)C)sc2C(=O)O)C2CCC(O)CC2)CC1` (configuration not stated), the Potency entry in experiment [1], in experiment [2], in [3], in experiment [14], in [16] and in experiment [10] was “inactive” in each case. Also, the Potency in [15] was 26.4 µM (active).

With `O=C(Nc1cccc(Br)c1)c1cccc(S(=O)(=O)N2CCCCCC2)c1`, the Potency in experiment [1] is 16.6 µM (active); in experiment [2], 20.9 µM (active); in experiment [3], 16.6 µM (active); in [14], 7.43 µM (active); in experiment [15], 18.7 µM (active); in [8], 18.7 µM (active). In addition, the Potency in [9] was 20.9 µM (active); in experiment [10] it was 10.5 µM (active); in experiment [19] it was 18.7 µM (active). Also, in [20], the Potency entry was “inactive”.

As for `O=C(O)C(O)Cc1ccc(O)c(O)c1` (configuration not stated), the Potency result in experiment [1], in [2], in experiment [5], in [14], in experiment [7] and in [16] was “inactive” throughout. Also, the Potency entry in [10] and in experiment [12] was “inactive” each time. In addition, the Potency was 23.5 µM (active) in [6]; 0.0083 µM (active) in [17]; 20.9 µM (active) in [18]; 5.26 µM (active) in experiment [19]; 20.9 µM (active) in [20].

For `COc1ccc2c(Oc3ccc(NC(=O)c4c(C)n(CC(C)(C)O)n(-c5ccccc5)c4=O)cc3F)ccnc2c1`, the Potency in experiment [1] was 20.9 µM (active); in experiment [2] it was 23.5 µM (active); in experiment [6] it was 8.33 µM (active); in experiment [7], 20.9 µM (active); in [16], 20.9 µM (active); in [9], 33.2 µM (active). In addition, in experiment [10], the Potency was 26.4 µM (active). Moreover, the Potency entry in [13] and in experiment [18] was “inactive” in each case.

As for `CC(=Cc1ccccc1)C=C1SC(=S)N(CC(=O)O)C1=O`, the Potency entry in [1], in experiment [3], in experiment [13], in [4], in [5] and in [15] was “inactive” throughout. Besides, the Potency entry in [7], in experiment [8], in experiment [9], in [10], in experiment [11] and in [18] was “inactive” in each case. Moreover, the Potency entry in experiment [12] was “inactive”. Also, in experiment [16], the Potency was 0.59 µM (active).

The record behind these values is PubChem BioAssay (NCATS).
